# Measurements taken from PubChem BioAssay (NCATS).
# Several values for one entry are separate records, joined by “and”; a condition that tells them apart may be missing. Equal entries are not always repeated. Records with an inconclusive call do not appear. Where a call stands in place of a potency, no number is given. Activity calls are given as the source filed them. The call rests on the fitted dose curve; tested in HEK293 reporter line. Numbered stars: 1 amine (or outer) side, 2 acyl side, 3 side chain; on linkers, the order of the positions; unused ones are H or OH. Bridge positions count the residues as written; N and C are the ends. Square brackets hold non-standard residues; d marks the D form. Peptide text beside a SMILES is read from it. I, II: the chains in the order shown. Actinocin(9to1) = Cc1c2oc3c(C)ccc(C(=O)[*:1])c3nc-2c(C(=O)[*:2])c(N)c1=O; NMeV = CN[C@H](C(=O)O)C(C)C; Sar = CNCC(=O)O
# Assay: qHTS for Inhibitors of the Functional Ribonucleoprotein Complex (vRNP) of Lassa (LASV) Arenavirus: LASV Primary Screen - GLuc reporter signal (AID 1347082); further: nearly all actives have a fitted effect of over 60% in size
# Settings: LASV minigenome vRNP, Gaussia luciferase reporter; series mostly up to 57.5 µM
# Potency means the concentration at half of the fitted maximal effect.
row,SMILES,Potency
1,CCCCOCCOCCOCc1cc2c(cc1CCC)OCO2,inactive
2,CN(C)CCC=C1c2ccccc2CCc2ccccc21,inactive
3,CN/C(=C\[N+](=O)[O-])NCCSCc1ccc(CN(C)C)o1,inactive
4,CC[C@@]1(O)C(=O)OCc2c1cc1n(c2=O)Cc2cc3c(CN(C)C)c(O)ccc3nc2-1,8.63 µM (active)
5,CCCCC1=NC2(CCCC2)C(=O)N1Cc1ccc(-c2ccccc2-c2nn[nH]n2)cc1,inactive
6,COc1ccc([C@@H]2Sc3ccccc3N(CCN(C)C)C(=O)[C@@H]2OC(C)=O)cc1,inactive
7,CN(C)CCOC(c1ccc(Cl)cc1)c1ccccn1 (stereo unspecified),inactive
8,CCCCCOC(=O)Nc1nc(=O)n([C@@H]2O[C@H](C)[C@@H](O)[C@H]2O)cc1F,inactive
9,O[C@@H](c1cc(C(F)(F)F)nc2c(C(F)(F)F)cccc12)[C@H]1CCCCN1,inactive
10,C=C[C@H]1CN2CC[C@H]1C[C@@H]2[C@@H](O)c1ccnc2ccc(OC)cc12,inactive
11,Cc1cccc(C)c1OCC(C)N (stereo unspecified),inactive
12,Cc1ccc(S(=O)(=O)NC(=O)NN2CCCCCC2)cc1,inactive
13,O=C(O)c1cn(C2CC2)c2cc(N3CCNCC3)c(F)cc2c1=O,inactive
14,CCN(CCO)CCCC(C)Nc1ccnc2cc(Cl)ccc12 (stereo unspecified),inactive
15,CN1C(=O)CC(C)(c2ccccc2)C1=O (stereo unspecified),inactive
16,CC[C@@H](CO)NCCN[C@@H](CC)CO,inactive
17,CCC(=O)O[C@H]1[C@H](O[C@@H]2[C@@H](C)[C@H](O[C@H]3C[C@@](C)(OC)[C@@H](O)[C@H](C)O3)[C@@H](C)C(=O)O[C@H](CC)[C@@](C)(O)[C@H](O)[C@@H](C)C(=O)[C@H](C)C[C@@]2(C)O)O[C@H](C)C[C@@H]1N(C)C,inactive
18,Cc1ncc([N+](=O)[O-])n1CCO,inactive
19,N[C@@H](C(=O)N[C@@H]1C(=O)N2C(C(=O)O)=C(Cl)CS[C@H]12)c1ccccc1,inactive

row,SMILES,Potency
1,CCn1cc(C(=O)O)c(=O)c2cc(F)c(N3CCNCC3)cc21,inactive
2,Cc1ccc(O)c([C@H](CCN(C(C)C)C(C)C)c2ccccc2)c1,inactive
3,N=c1nc(N2CCCCC2)cc(N)n1O,inactive
4,"Cc1c2oc3c(C)ccc(C(=O)N[C@@H]4C(=O)N[C@H](C(C)C)C(=O)N5CCC[C@H]5C(=O)N(C)CC(=O)N(C)[C@@H](C(C)C)C(=O)O[C@@H]4C)c3nc-2c(C(=O)N[C@@H]2C(=O)N[C@H](C(C)C)C(=O)N3CCC[C@H]3C(=O)N(C)CC(=O)N(C)[C@@H](C(C)C)C(=O)O[C@@H]2C)c(N)c1=O (I: T[dV]P[Sar][NMeV] / II: T[dV]P[Sar][NMeV]; ester I:1-I:C, II:1-II:C; linker I:N-II:N via Actinocin(9to1))",inactive
5,CN1CC(=O)N/C1=N/C(=O)Nc1cccc(Cl)c1,inactive
6,Cc1oncc1C(=O)Nc1ccc(C(F)(F)F)cc1,inactive
7,C[C@H]1O[C@H](O[C@H]2[C@H](O)[C@@H](O)[C@@H](O[C@H]3[C@H](O)[C@@H](O)[C@H](O)O[C@@H]3CO)O[C@@H]2CO)[C@H](O)[C@@H](O)[C@@H]1N[C@H]1C=C(CO)[C@@H](O)[C@H](O)[C@H]1O,inactive
8,COC(=O)[C@H]1[C@H]2C[C@@H]3c4[nH]c5cc(OC)ccc5c4CCN3C[C@H]2C[C@@H](OC(=O)c2cc(OC)c(OC)c(OC)c2)[C@@H]1OC,inactive
9,CC[C@@H]([C@H](C)O)n1ncn(-c2ccc(N3CCN(c4ccc(OC[C@@H]5CO[C@@](Cn6cncn6)(c6ccc(F)cc6F)C5)cc4)CC3)cc2)c1=O,inactive
10,CC1(C)S[C@@H]2[C@H](NC(=O)C(C(=O)O)c3ccccc3)C(=O)N2[C@H]1C(=O)O (stereo partly specified),inactive
11,C=C(CC)C(=O)c1ccc(OCC(=O)O)c(Cl)c1Cl,inactive
12,CC1=NS(=O)(=O)c2cc(Cl)ccc2N1,inactive
13,OC(CCN1CCCC1)(c1ccccc1)C1CCCCC1 (stereo unspecified),inactive
14,COc1ccccc1OCCNCC(O)COc1cccc2[nH]c3ccccc3c12 (stereo unspecified),inactive
15,NC(=O)N1c2ccccc2CC(=O)c2ccccc21,inactive
16,CC(C)C[C@H](NC(=O)[C@H](CCc1ccccc1)NC(=O)CN1CCOCC1)C(=O)N[C@@H](Cc1ccccc1)C(=O)N[C@@H](CC(C)C)C(=O)[C@@]1(C)CO1,0.485 µM (active)
17,O=C(O)CCCc1ccccc1,inactive
18,CN(C)C(=N)N=C(N)N,inactive
19,CCCC(=O)Nc1ccc(OCC(O)CNC(C)C)c(C(C)=O)c1 (stereo unspecified),inactive

# Assay: qHTS for Inhibitors of the Functional Ribonucleoprotein Complex (vRNP) of Lassa (LASV) Arenavirus: Viability assay - alamar blue signal for LASV Primary Screen (AID 1347083); further: nearly all actives have a fitted effect of over 80% in size
# Settings: cell viability, alamar blue fluorescence (LASV minigenome counter-screen); series mostly up to 57.5 µM
row,SMILES,Potency
1,CCCCOCCOCCOCc1cc2c(cc1CCC)OCO2,inactive
2,CN(C)CCC=C1c2ccccc2CCc2ccccc21,inactive
3,CN/C(=C\[N+](=O)[O-])NCCSCc1ccc(CN(C)C)o1,inactive
4,CC[C@@]1(O)C(=O)OCc2c1cc1n(c2=O)Cc2cc3c(CN(C)C)c(O)ccc3nc2-1,2.82 µM (active) and 1.09 µM (active)
5,CCCCC1=NC2(CCCC2)C(=O)N1Cc1ccc(-c2ccccc2-c2nn[nH]n2)cc1,inactive
6,COc1ccc([C@@H]2Sc3ccccc3N(CCN(C)C)C(=O)[C@@H]2OC(C)=O)cc1,inactive
7,CN(C)CCOC(c1ccc(Cl)cc1)c1ccccn1 (stereo unspecified),inactive
8,CCCCCOC(=O)Nc1nc(=O)n([C@@H]2O[C@H](C)[C@@H](O)[C@H]2O)cc1F,inactive
9,O[C@@H](c1cc(C(F)(F)F)nc2c(C(F)(F)F)cccc12)[C@H]1CCCCN1,inactive
10,C=C[C@H]1CN2CC[C@H]1C[C@@H]2[C@@H](O)c1ccnc2ccc(OC)cc12,inactive
11,Cc1cccc(C)c1OCC(C)N (stereo unspecified),inactive
12,Cc1ccc(S(=O)(=O)NC(=O)NN2CCCCCC2)cc1,inactive
13,O=C(O)c1cn(C2CC2)c2cc(N3CCNCC3)c(F)cc2c1=O,inactive
14,CCN(CCO)CCCC(C)Nc1ccnc2cc(Cl)ccc12 (stereo unspecified),inactive
15,CN1C(=O)CC(C)(c2ccccc2)C1=O (stereo unspecified),inactive
16,CC[C@@H](CO)NCCN[C@@H](CC)CO,inactive
17,CCC(=O)O[C@H]1[C@H](O[C@@H]2[C@@H](C)[C@H](O[C@H]3C[C@@](C)(OC)[C@@H](O)[C@H](C)O3)[C@@H](C)C(=O)O[C@H](CC)[C@@](C)(O)[C@H](O)[C@@H](C)C(=O)[C@H](C)C[C@@]2(C)O)O[C@H](C)C[C@@H]1N(C)C,inactive
18,Cc1ncc([N+](=O)[O-])n1CCO,inactive
19,N[C@@H](C(=O)N[C@@H]1C(=O)N2C(C(=O)O)=C(Cl)CS[C@H]12)c1ccccc1,inactive

row,SMILES,Potency
1,CCn1cc(C(=O)O)c(=O)c2cc(F)c(N3CCNCC3)cc21,inactive
2,Cc1ccc(O)c([C@H](CCN(C(C)C)C(C)C)c2ccccc2)c1,inactive
3,N=c1nc(N2CCCCC2)cc(N)n1O,inactive
4,"Cc1c2oc3c(C)ccc(C(=O)N[C@@H]4C(=O)N[C@H](C(C)C)C(=O)N5CCC[C@H]5C(=O)N(C)CC(=O)N(C)[C@@H](C(C)C)C(=O)O[C@@H]4C)c3nc-2c(C(=O)N[C@@H]2C(=O)N[C@H](C(C)C)C(=O)N3CCC[C@H]3C(=O)N(C)CC(=O)N(C)[C@@H](C(C)C)C(=O)O[C@@H]2C)c(N)c1=O (I: T[dV]P[Sar][NMeV] / II: T[dV]P[Sar][NMeV]; ester I:1-I:C, II:1-II:C; linker I:N-II:N via Actinocin(9to1))",inactive
5,CN1CC(=O)N/C1=N/C(=O)Nc1cccc(Cl)c1,inactive
6,Cc1oncc1C(=O)Nc1ccc(C(F)(F)F)cc1,inactive
7,C[C@H]1O[C@H](O[C@H]2[C@H](O)[C@@H](O)[C@@H](O[C@H]3[C@H](O)[C@@H](O)[C@H](O)O[C@@H]3CO)O[C@@H]2CO)[C@H](O)[C@@H](O)[C@@H]1N[C@H]1C=C(CO)[C@@H](O)[C@H](O)[C@H]1O,inactive
8,COC(=O)[C@H]1[C@H]2C[C@@H]3c4[nH]c5cc(OC)ccc5c4CCN3C[C@H]2C[C@@H](OC(=O)c2cc(OC)c(OC)c(OC)c2)[C@@H]1OC,inactive
9,CC[C@@H]([C@H](C)O)n1ncn(-c2ccc(N3CCN(c4ccc(OC[C@@H]5CO[C@@](Cn6cncn6)(c6ccc(F)cc6F)C5)cc4)CC3)cc2)c1=O,inactive
10,CC1(C)S[C@@H]2[C@H](NC(=O)C(C(=O)O)c3ccccc3)C(=O)N2[C@H]1C(=O)O (stereo partly specified),inactive
11,C=C(CC)C(=O)c1ccc(OCC(=O)O)c(Cl)c1Cl,inactive
12,CC1=NS(=O)(=O)c2cc(Cl)ccc2N1,inactive
13,OC(CCN1CCCC1)(c1ccccc1)C1CCCCC1 (stereo unspecified),inactive
14,COc1ccccc1OCCNCC(O)COc1cccc2[nH]c3ccccc3c12 (stereo unspecified),inactive
15,NC(=O)N1c2ccccc2CC(=O)c2ccccc21,inactive
16,CC(C)C[C@H](NC(=O)[C@H](CCc1ccccc1)NC(=O)CN1CCOCC1)C(=O)N[C@@H](Cc1ccccc1)C(=O)N[C@@H](CC(C)C)C(=O)[C@@]1(C)CO1,432 nM (active)
17,O=C(O)CCCc1ccccc1,inactive
18,CN(C)C(=N)N=C(N)N,inactive
19,CCCC(=O)Nc1ccc(OCC(O)CNC(C)C)c(C(C)=O)c1 (stereo unspecified),inactive
